Test [1] can be described thus: small molecules captured by biotinylated probe aFSTL3 – biochemical, small-molecule microarray, fluorescence 635/667, stem cell growth factor project, primary screen (AID 1064).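 Also: measures binding of the biotinylated anti-FSTL3 antibody to printed compounds.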 The following applies: higher = more signal.
Test [2] can be described thus: binders from COS7 lysate, DM2A8 probe, primary screen, torsin A project, cell lysate, small-molecule microarray, fluorescence 635/667 (AID 1065). The following applies: higher = more signal, COS7 lysate expressing mutant human TOR1A.
Test [3] in a line: small molecules captured by biotinylated probe aFGF2 – biochemical, small-molecule microarray, fluorescence 635/667, stem cell growth factor project, primary screen (AID 1067).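 Also: measures binding of biotinylated aFGF2 protein to printed compounds on slides; z-score merges feature fluorescence and signal-to-noise across triplicate slides.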 The following applies: higher = more signal.
A short description of test [4]: small molecules captured by biotinylated probe aFGF10 – biochemical, small-molecule microarray, fluorescence 635/667, stem cell growth factor project, primary screen (AID 1071).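 Also: score merges 667 nm spot intensity and signal to noise from triplicate slides.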 To be noted: higher = more signal.
For test [5], the target named is Neurogenic locus notch homolog protein 2 (Homo sapiens) (UniProt Q04721). Description: small molecules binding Notch2 protein – biochemical, small-molecule microarray, 635 nm fluorescence, stem cell growth factors, primary screen (AID 1073). The following applies: higher = more signal.
Test [6] addresses Pro-neuregulin-1, membrane-bound isoform (Homo sapiens) (UniProt Q02297). Description: small molecules binding neuregulin-1 protein – biochemical, small-molecule microarray, fluorescence 635/667, psychiatric disease protein project, primary screen (AID 1075).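 Also: score combines 667 nm spot fluorescence with signal to noise.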 To be noted: NRG1 binding, 635 nm fluorescence, higher = more signal.
Test [7] has as its system Neuregulin-1 EGF-like domain. Description: small molecules binding NRG1 EGF domain – biochemical, small-molecule microarray, 635 nm fluorescence, primary screen (AID 1081).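 Also: binding of the protein to compounds printed on small-molecule microarray slides.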 To be noted: higher = more signal.
Test [8] is described as follows: FRG1 expression reporter modulators in myotubes – cell-based, C2C12 myotubes, firefly/Renilla luciferase, luminescence, FRG1 inhibition for FSHD, primary screen (AID 1084). To be noted: FRG1 promoter luciferase, higher = more signal, called active from +8 up or from −8 down.
Test [9] can be described thus: small molecules captured by biotinylated probe aFST – biochemical, small-molecule microarray, fluorescence 635/667, stem cell growth factor project, primary screen (AID 1086).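 Also: score merges 667 nm fluorescence with signal-to-noise of each printed compound spot.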 To be noted: higher = more signal.
A short description of test [10]: binders of probe aHhip on microarray, primary screen, stem cell growth factor project, biochemical, small-molecule microarray, fluorescence 635/667 (AID 1087).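 Also: score merges spot fluorescence at 667nm with spot signal to noise ratio.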 The following applies: higher = more signal.

Calls of active or inactive are those of the source.

Chain of Neurogenic locus notch homolog protein 2 (Homo sapiens) (Q04721 whole entry, looked up, canonical isoform): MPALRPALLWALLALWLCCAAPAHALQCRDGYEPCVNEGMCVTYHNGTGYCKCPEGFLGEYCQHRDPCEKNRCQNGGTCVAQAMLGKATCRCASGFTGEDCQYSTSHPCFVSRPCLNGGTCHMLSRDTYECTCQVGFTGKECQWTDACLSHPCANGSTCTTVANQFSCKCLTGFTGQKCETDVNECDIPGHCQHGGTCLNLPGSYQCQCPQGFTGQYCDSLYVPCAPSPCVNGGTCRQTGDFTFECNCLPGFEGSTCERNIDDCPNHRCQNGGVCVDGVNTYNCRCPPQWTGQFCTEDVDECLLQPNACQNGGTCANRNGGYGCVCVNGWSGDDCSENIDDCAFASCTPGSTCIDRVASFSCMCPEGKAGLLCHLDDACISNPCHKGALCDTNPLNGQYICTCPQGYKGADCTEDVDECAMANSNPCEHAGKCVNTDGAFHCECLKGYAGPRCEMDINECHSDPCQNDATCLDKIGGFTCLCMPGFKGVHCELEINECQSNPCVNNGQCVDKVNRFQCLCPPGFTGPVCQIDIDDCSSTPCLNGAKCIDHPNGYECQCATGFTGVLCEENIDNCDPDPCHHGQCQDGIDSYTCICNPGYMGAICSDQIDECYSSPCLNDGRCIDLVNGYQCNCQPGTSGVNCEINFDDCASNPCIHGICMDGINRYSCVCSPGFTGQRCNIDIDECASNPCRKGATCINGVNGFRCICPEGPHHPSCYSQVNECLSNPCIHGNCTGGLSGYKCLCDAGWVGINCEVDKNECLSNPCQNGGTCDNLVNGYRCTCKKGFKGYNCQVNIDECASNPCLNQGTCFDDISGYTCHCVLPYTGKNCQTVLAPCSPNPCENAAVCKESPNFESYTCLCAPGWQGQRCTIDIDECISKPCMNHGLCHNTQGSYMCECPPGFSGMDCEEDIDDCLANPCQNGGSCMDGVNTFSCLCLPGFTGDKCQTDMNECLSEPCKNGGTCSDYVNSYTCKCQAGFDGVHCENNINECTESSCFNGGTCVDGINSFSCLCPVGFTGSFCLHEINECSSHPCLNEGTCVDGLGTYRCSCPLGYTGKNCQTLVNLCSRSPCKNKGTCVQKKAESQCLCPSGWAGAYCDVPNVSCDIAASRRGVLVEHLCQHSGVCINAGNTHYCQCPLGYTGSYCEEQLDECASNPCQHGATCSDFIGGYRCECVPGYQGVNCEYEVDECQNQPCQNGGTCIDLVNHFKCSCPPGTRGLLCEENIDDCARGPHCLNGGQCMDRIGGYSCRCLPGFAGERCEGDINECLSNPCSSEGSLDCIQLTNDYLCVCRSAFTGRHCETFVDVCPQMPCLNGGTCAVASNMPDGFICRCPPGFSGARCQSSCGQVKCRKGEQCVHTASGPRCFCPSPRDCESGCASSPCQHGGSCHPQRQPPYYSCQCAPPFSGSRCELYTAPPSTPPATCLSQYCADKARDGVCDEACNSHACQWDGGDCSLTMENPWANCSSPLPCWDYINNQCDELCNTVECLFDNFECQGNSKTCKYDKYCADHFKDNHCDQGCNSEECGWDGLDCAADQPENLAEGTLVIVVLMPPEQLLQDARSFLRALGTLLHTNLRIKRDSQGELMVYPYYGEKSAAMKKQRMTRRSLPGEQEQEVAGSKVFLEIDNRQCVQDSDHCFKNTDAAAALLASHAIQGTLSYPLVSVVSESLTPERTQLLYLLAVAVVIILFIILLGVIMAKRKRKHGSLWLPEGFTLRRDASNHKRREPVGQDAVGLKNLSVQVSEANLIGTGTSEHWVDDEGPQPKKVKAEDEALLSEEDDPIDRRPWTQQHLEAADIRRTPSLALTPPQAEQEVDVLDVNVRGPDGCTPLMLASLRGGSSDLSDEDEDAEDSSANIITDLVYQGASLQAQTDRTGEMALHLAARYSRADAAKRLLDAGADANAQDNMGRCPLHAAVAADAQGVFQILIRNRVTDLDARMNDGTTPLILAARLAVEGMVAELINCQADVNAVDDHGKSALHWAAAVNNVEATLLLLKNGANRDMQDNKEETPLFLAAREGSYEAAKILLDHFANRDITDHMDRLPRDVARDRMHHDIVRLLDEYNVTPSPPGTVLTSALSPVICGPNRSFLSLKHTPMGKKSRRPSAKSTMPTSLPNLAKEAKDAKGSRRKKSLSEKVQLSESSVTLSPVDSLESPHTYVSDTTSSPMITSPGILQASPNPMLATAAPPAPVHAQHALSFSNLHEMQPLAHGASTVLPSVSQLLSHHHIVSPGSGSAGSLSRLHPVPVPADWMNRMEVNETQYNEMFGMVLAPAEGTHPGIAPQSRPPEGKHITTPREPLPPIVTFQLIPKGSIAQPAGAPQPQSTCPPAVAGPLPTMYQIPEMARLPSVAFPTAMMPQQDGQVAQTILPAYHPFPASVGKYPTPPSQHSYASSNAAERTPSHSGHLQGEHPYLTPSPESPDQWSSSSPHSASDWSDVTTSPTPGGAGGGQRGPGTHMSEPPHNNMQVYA
Chain of Pro-neuregulin-1, membrane-bound isoform (Homo sapiens) (Q02297 whole entry, looked up, the tested form may be a part, canonical isoform): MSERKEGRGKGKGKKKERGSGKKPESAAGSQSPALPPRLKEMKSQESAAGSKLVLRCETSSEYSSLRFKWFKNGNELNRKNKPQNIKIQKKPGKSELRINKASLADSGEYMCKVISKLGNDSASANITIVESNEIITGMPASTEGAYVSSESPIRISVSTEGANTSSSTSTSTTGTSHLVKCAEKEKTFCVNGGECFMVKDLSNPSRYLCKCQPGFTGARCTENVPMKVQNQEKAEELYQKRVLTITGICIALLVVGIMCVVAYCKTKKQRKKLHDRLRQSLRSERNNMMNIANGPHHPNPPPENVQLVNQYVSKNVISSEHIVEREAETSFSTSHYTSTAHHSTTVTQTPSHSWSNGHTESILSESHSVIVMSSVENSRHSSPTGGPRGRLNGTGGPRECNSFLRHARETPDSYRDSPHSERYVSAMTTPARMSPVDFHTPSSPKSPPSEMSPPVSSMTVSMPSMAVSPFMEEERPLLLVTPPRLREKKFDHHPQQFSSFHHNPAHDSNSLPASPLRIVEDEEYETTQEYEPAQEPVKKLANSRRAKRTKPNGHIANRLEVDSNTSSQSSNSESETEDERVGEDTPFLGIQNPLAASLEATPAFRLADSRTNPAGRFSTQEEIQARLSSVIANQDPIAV

For `O=C1O[C@H](c2ccccc2)[C@H](c2ccccc2)N2[C@H]1[C@@H](C(=O)Nc1nc3ccccc3s1)[C@]1(C(=O)Nc3ccc(C#CCCO)cc31)[C@H]2c1ccc(OCCO)cc1`, the composite z-score was -0.379 in test [1]; 0.135 in test [2]; 0.0401 in test [3]; 1.14 in [4]; 1.19 in [5]; 0.887 in [6]. Besides, the values for the composite z-score in test [7], in [9] and in test [10] were 0.975, 0.119 and 0.224, respectively. Moreover, the z-score in test [8] was -0.0455 (inactive).

With `COc1ccc(C(=O)Nc2cccc(CN3C(=O)[C@]4(O[C@H](CCO)[C@@H]([Si](C)(C)c5ccc(OC)cc5)[C@@H]4C)c4ccccc43)c2)cc1`, the composite z-score in test [1] was -0.442; in test [2], 0.193; in test [3] it was -0.102; in test [4] it was 0.285; in test [5] it was 0.484; in [6], 0.621. In addition, the composite z-score is 1.09 in [7], 0.439 in [9] and -0.179 in [10]. Besides, in test [8], the z-score was -3.19 (inactive).

In the case of `CCOC(=O)C[C@H]1[C@H](OC(=O)c2ccc(C(=O)c3ccccc3)cc2)[C@@H](NC(=O)c2ccc(-c3ccccc3)cc2)c2cc(OCCCO)ccc2N1C(=O)c1ccccc1`, the composite z-score is -0.57 in test [1]; -0.264 in [2]; -0.212 in [3]; 0.577 in test [4]; 0.639 in test [5]; 0.771 in test [6]. Further, the composite z-score in [7] is 0.744; in [9] it was 0.319; in [10], -0.164. The z-score in test [8] was 0.805 (inactive).

In the case of `CC(C)(C)OC(=O)CC[C@@]12N=C(c3ccc(OCCCO)cc3)O[C@@H]1c1ccccc1N(CCS(=O)(=O)c1ccccc1)C2=O`, the composite z-score in [1] was 0.742; in [2], 0.066; in [3], -0.0174; in test [4], -0.366; in test [5], 0.893; in test [6], 0.729. The composite z-score in test [7] was found to be 1.11; in test [9] it was 0.687; in test [10], 0.0302. The z-score in [8] is -2.9 (inactive).

Consider `O=C1C2C=CC(C(O)c3c(F)cccc3Cl)N(Nc3ccccc3)C2C(=O)N1c1ccccc1` (stereo not given), for which the composite z-score in test [1] is -0.0072; in [2], -0.0274; in test [3] it was 0.0363; in [4], 0.354; in test [5], 1.7; in test [6], 1.86. Further, the composite z-score in test [7] was 1.25; in [9] it was 1.09; in test [10] it was -0.359. Further, the z-score in test [8] was -3.84 (inactive).

For the compound `COc1ccc(C(=O)Nc2ccc(CN3C(=O)[C@@]4(O[C@@H](CC(=O)N5CCC[C@H]5CO)[C@H]([Si](C)(C)c5ccc(OC)cc5)[C@H]4C)c4ccccc43)cc2)cc1`, the composite z-score in [1] is -0.172; in [2], 0.195; in test [3] it was -0.0202; in [4], 0.577; in [5] it was 1.47; in test [6] it was 1.3. In addition, the results for the composite z-score in test [7], in test [9] and in [10] were 1.16, 0.543 and 0.176, respectively. In test [8], the z-score was -4.05 (inactive).

As to `COCC(=C=CC[C@@H](O)c1ccccc1OCCO)C[C@@H](O)c1cc(Cl)cc(Cl)c1O`, the composite z-score in test [1] is -0.685; in test [2] it was 0.528; in test [3], -0.0276; in test [4] it was 1.14; in [5], 1.09; in test [6], 0.935. For the same compound, the composite z-score stood at 1 in test [7], 0.624 in test [9] and 0.164 in test [10]. Moreover, in test [8], the z-score was -0.914 (inactive).

Take `CCc1oc(CC[C@@H](CO)NC(=O)NCCn2cc(C3(O)CCCCC3)nn2)c(C(=O)OC)c1C(=O)OC`: the composite z-score in [1] was -0.33; in [2] it was 0.979; in test [3] it was -0.0549; in test [4], 0.809; in [5], 0.924; in test [6], 0.172. Also, the composite z-score was 1.23 in test [7], 0.457 in test [9] and -0.353 in test [10]. In addition, in [8], the z-score is 0.306 (inactive).

Regarding `CCOC(=O)C[C@H]1[C@H](OC(=O)Cc2ccc3c(c2)OCO3)[C@@H](NC(=O)c2ccc(-c3ccccc3)cc2)c2cc(OCCCO)ccc2N1C(=O)Cc1ccc(OC)cc1`, the composite z-score was -0.429 in test [1]; 0.816 in test [2]; -0.0636 in test [3]; 0.412 in test [4]; 0.819 in test [5]; 0.337 in test [6]. In addition, the results for the composite z-score in test [7], in test [9] and in test [10] were 0.269, 0.339 and -0.415, respectively. The z-score in test [8] was -3.25 (inactive).

Take `COCCOC(=O)N1C(=O)[C@@]2(c3cc(C#CC4=CCCCC4)ccc31)[C@H](C(=O)Nc1nc3ccccc3s1)[C@H]1C(=O)O[C@H](c3ccccc3)[C@H](c3ccccc3)N1[C@@H]2c1ccc(OCCO)cc1`: the composite z-score in test [1] is -0.152; in test [2], 0.471; in test [3], -0.0009; in test [4], 0.427; in test [5], 1.12; in test [6] it was 0.342. The composite z-score in test [7] was 0.899; in [9], 0.146; in test [10] it was -0.0994. Also, in test [8], the z-score was 2.19 (inactive).

With `O=C(C1N=C(c2ccc(OCCCO)cc2)N(c2ccccc2)O1)N1CCOCC1` (stereo not given), the composite z-score in test [1] was -0.428; in [2] it was 0.267; in [3] it was 0.0646; in test [4] it was 1.28; in test [5] it was 1.45; in test [6] it was 1.27. Further, the values for the composite z-score in [7], in [9] and in [10] were 0.336, 0.974 and -0.113, respectively. Also, the z-score in test [8] was 2.27 (inactive).

Turning to `Cc1ccc(S[C@]2(C(=O)NC3CC3)CC(=O)N(C3Cc4ccccc4C3)[C@@H]2c2ccc(CO)cc2)cc1`, the composite z-score in [1] is 0.631; in test [2] it was -0.233; in [3], 0.11; in [4], -0.563; in [5], -0.363; in test [6], 1.08. Further, the composite z-score in test [7] is 0.836; in [9] it was -0.175; in [10] it was -0.134. The z-score in [8] is -2.83 (inactive).

With `C=CCNC(=O)[C@@H]1[C@H]2C(=O)O[C@H](c3ccccc3)[C@H](c3ccccc3)N2[C@H](c2ccc(OCCO)cc2)[C@@]12C(=O)Nc1ccc(C#CCCO)cc12`, the composite z-score stood at 0.604 in test [1]; 0.727 in test [2]; 0.162 in [3]; 0.944 in [4]; 1.05 in test [5]; 0.853 in [6]. In addition, the composite z-score in test [7] was 1.25; in test [9] it was 0.804; in test [10], -0.138. For the same compound, the z-score in test [8] is 0.806 (inactive).

`COc1ccc([C@H]2C[C@H]3C(Br)=C[C@@H]2C(=O)[C@]32CO2)cc1`: the composite z-score in test [1] is 0.203; in test [2] it was 0.133; in test [3], -0.083; in [4], -0.126; in [5], -0.239; in test [6] it was -0.152. Further, the values for the composite z-score in test [7], in test [9] and in test [10] were -0.577, 0.0125 and -0.0618, respectively. Moreover, the z-score in [8] was 1.96 (inactive).

The values are drawn from PubChem BioAssay.
